These results are taken from PubChem BioAssay (Tox21).

SMILES strings stand for the structures. Records with an inconclusive call do not appear. Unmarked numbers belong to inactive results. Activity calls are given as the source filed them. The call rests on the fitted dose curve; in most records, active means well fitted activation curve with a large enough effect in the repeat runs; inconclusive means weak or mixed curves; inactive means flat fitted curve, though single readings scatter.
On the % scale 0 is the no-effect control and ±100 the full control effect; potency means the concentration at half of the fitted maximal effect.

The nature of the assay: A CellTox Green Cytotoxicity Assay to monitor cytotoxicity in HEK293 cells - 32 hour (AID 1224881). Further: nearly all actives have a fitted effect of over 40% in size. Conditions: CellTox Green fluorescence; series mostly up to 76.8 µM; cytotoxicity increase: at the top concentration. The source says:
National Center for Advancing Translational Sciences [NCATS]
NIH Chemical Genomics Center [NCGC]
U.S. Environmental Protection Agency [EPA]
National Institutes of Environmental Health Sciences [NIEHS]
National Toxicology Program [NTP]
Cell-based models are critical for drug discovery. Determining the natural cytotoxic effects resulting from test compounds is an essential research activity. A CellTox Green Cytotoxicity Assay to monitor cytotoxicity in real time of continues cell culture during 40 hours of the compound treatment was used to screen Tox21 10K library compounds in Hek293 cells. CellTox Green Cytotoxicity Assay is a nonlytic, homogeneous, biofluorescent method to measure cytotoxicity in cell culture after experimental manipulation. The assay system uses a proprietary asymmetric cyanine dye that is excluded from viable cells but preferentially stains the dead cell's DNA. […] Viable cells produce no appreciable increases in fluorescence. Therefore, the fluorescence signal produced by the binding interaction with dead cell DNA is proportional to cytotoxicity.
The mixture of Hek293 cell suspension and reagents were dispensed at 600cells/6 ul/well in 1536-well tissue culture treated black solid bottom plates using a Multidrop dispenser. After the assay plates were incubated at a 37 C/5% CO2 incubator for 5 hours, 23 nL of compounds dissolved in DMSO, positive and negative controls was transferred to the assay plate by a pintool work station. The plates were incubated at 37 C for 40 hours. The fluorescence intensity were measured at 0h, 8h, 16h, 24h, 32h and 40h time points using ViewLux plate reader during compound treatment.
`CCN(CC)CCNc1ccc(CO)c2sc3ccccc3c(=O)c12`: the “cytotoxicity increase” value is 17% [at 35.3 µM].

As for `CCCCCCCCCCOCC(O)CN` (stereo not given), the Potency was 26.8 µM (active).

`C/C=C/c1ccc(OC)c(OC)c1`: the “cytotoxicity increase” value was -10.3%.

Turning to `CC(=O)Oc1ccc(C2(c3ccc(OC(C)=O)cc3)C(=O)Nc3ccccc32)cc1`, the “cytotoxicity increase” value was -18% [at 35.3 µM].

`Cc1c(C(=O)O)cccc1[N+](=O)[O-]`: the “cytotoxicity increase” value was -14.9%.

On to `CN1[C@@H]2CC[C@H]1CC(OC(=O)C(CO)c1ccccc1)C2` (stereo not given in full), for which the Potency result was “inactive”.

As for `CCc1ccc(C)nc1`, the “cytotoxicity increase” value is 2.17%.

In the case of `CCCCOC(=O)C(C)CC` (stereo not given), the “cytotoxicity increase” value was -0.0906%.

As to `CCCC(CC)CCCCCCCN` (stereo not given), the Potency was 44.7 µM (active).

As for `Cc1cccc(C)c1NC(=O)CN1CCN(CCCC(c2ccc(F)cc2)c2ccc(F)cc2)CC1`, the Potency is 19 µM (active).

`CCCCN(CCCC)CCC(O)c1cc2c(Cl)cc(Cl)cc2c2cc(C(F)(F)F)ccc12` (stereo not given): the “cytotoxicity increase” value is 9.85% [at 35.3 µM].

`CC(C)=C1CC[C@@H](C)CC1=O`: the “cytotoxicity increase” value was -1.79%.

On to `CCN(CC)c1cccc(C)c1`, for which the “cytotoxicity increase” value is -5.21%.

As to `CCN(CC)CCCN(c1ccccc1)C1Cc2ccccc2C1`, the “cytotoxicity increase” value was 21.6% [at 35.3 µM].

Regarding `CCCCCCCCCCc1ccccc1`, the “cytotoxicity increase” value is -8.13%.

Consider `NCCCCCCNCCCCCCN`, for which the “cytotoxicity increase” value was -5.49%.

On to `C=CC(=C)CCC=C(C)C`, for which the “cytotoxicity increase” value was 1.06%.

Turning to `CCCCCCCC/C=C\CCCCCCCC(=O)OCCOC(=O)CCCCCCC/C=C\CCCCCCCC`, the “cytotoxicity increase” value was 1.32%.

For the molecule `CCCCCCCCCCCCCC[n+]1ccccc1`, the Potency is 34.7 µM (active).

Turning to `CN(C)CCCN1c2ccccc2Sc2ccc(C(F)(F)F)cc21`, the Potency was 23.9 µM (active).

As for `O=C1OC(OC(=O)c2cccnc2Nc2cccc(C(F)(F)F)c2)c2ccccc21` (stereo not given), the “cytotoxicity increase” value was -4.07% [at 35.3 µM].

Consider `CC(CN(C)C)CN1c2ccccc2CCc2ccccc21` (stereo not given), for which the “cytotoxicity increase” value is 0.297% [at 35.3 µM].

Regarding `CO[C@H]1C=CO[C@@]2(C)Oc3c(C)c(O)c4c(O)c(cc(O)c4c3C2=O)NC(=O)/C(C)=C\C=C/[C@H](C)[C@H](O)[C@@H](C)[C@@H](O)[C@@H](C)[C@H](OC(C)=O)[C@@H]1C`, the “cytotoxicity increase” value was -32.5%.

In the case of `C/C=C/CO`, the “cytotoxicity increase” value was -5.32%.

On to `O=C(O)CCCCCCC(=O)O`, for which the “cytotoxicity increase” value was 8.5%.

Consider `CCCCCCCCCCCC(=O)N(CC)CC`, for which the “cytotoxicity increase” value was 0.141%.

Regarding `c1cc[nH]c1`, the “cytotoxicity increase” value is 14.7%.

With `Clc1nc2ccccc2s1`, the “cytotoxicity increase” value is 6.38%.

With `CCOCOCC`, the “cytotoxicity increase” value is -6.48%.

Take `ClC/C=C\CCl`: the “cytotoxicity increase” value is -3.91%.

As for `COc1cccc(OC)c1O`, the “cytotoxicity increase” value is 5.74%.

`CC(COC(=O)c1ccccc1)OC(=O)c1ccccc1` (stereo not given): the “cytotoxicity increase” value is 2.38%.

On to `O=Cc1ccc(F)cc1`, for which the “cytotoxicity increase” value was -8.3%.

`CCCCCCC(C)Nc1ccc(Nc2ccccc2)cc1` (stereo not given): the “cytotoxicity increase” value was 22.2%.

Turning to `C[n+]1c2cc(N)ccc2cc2ccc(N)cc21` (tested in a mixture with another compound), the Potency was 23.9 µM (active).

As to `Cn1cccc1`, the “cytotoxicity increase” value is -12.2%.

In the case of `CC1CCCNC1` (stereo not given), the “cytotoxicity increase” value is -8%.

On to `CC(C)N=C(N)/N=C(\N)Nc1ccc(Cl)cc1`, for which the “cytotoxicity increase” value was -1.2% [at 35.3 µM].

Turning to `CN(C)CCCN1c2ccccc2CCc2ccccc21`, the “cytotoxicity increase” value was 18.6% [at 35.3 µM].

As for `COc1cc(C=C2CCC/C(=C\c3ccc(O)c(OC)c3)C2=O)ccc1O`, the “cytotoxicity increase” value is 20.9% [at 35.3 µM].
